Compound activity deposited in PubChem by National Center for Advancing Translational Sciences (NCATS).
Shown are actives, neighbours in structure and some others; about 2.1% of the full set was active somewhere.
TDP-43 yeast inh – qHTS of TDP-43 Inhibitors; 410,000 tested, 1.8% active; Potency, µM (highest dose often 46.1 µM), actives largely listed as activators; AID 652104, 2013; TDP-43 expressing yeast growth rescue, BacTiter-Glo, 24 h; further: nearly all actives have a fitted effect of over 50% in size
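Readout is BacTiter-Glo luminescence of cell growth, so inhibitors register as activators. TDP-43-expressing yeast at OD600=0.02 in galactose medium, after raffinose pregrowth to mid-log, were incubated with compound for 24 hr at 30 deg C.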
aSyn rescue – qHTS of alpha-syn Inhibitors; 370,000 tested, 0.14% active; Potency, µM (titrated, usually from 46.1 µM), usual class: activators; Yeast expressing alpha-synuclein, growth rescue, BacTiter-Glo, 24 h; further: nearly all actives have a fitted effect of over 65% in size
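Readout is rescue of growth in alpha-synuclein-expressing yeast, so inhibitors of toxicity appear as activators. Growth after 24 hr at 30 deg C in galactose medium is quantified by luminescence.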
Abeta rescue – qHTS for compounds that reverse cellular toxicity of Amyloid beta (A-beta) peptide in yeast: Primary Screen | yeast expressing A-beta42, growth rescue, OD600, 48 h; response scale: 0% DMSO, 100% iron-clioquinol control | Potency, µM (series often up to 46.1 µM), actives largely listed as activators | 410,000 tested, 0.063% active; further: nearly all actives have a fitted effect of over 55% in size
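Growth rescue measured by 600 nm absorbance after 48 h yeast culture at 30 C with compound. Values normalized between DMSO and an equimolar ferric chloride plus clioquinol control.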
FUS yeast rescue – qHTS for Suppressors of FUS Proteinopathy: Primary screen using FUS-linked yeast assay | S. cerevisiae FUS-expressing, growth rescue, OD600, 24 h | Potency, µM (titrated, usually from 76.6 µM), most hits filed as activators | 390,000 tested, 0.24% active; further: nearly all actives have a fitted effect of over 55% in size
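Steps: raffinose overnight preculture; dilution to OD 0.005 in 2% galactose minimal medium; compound addition (concentration series); 24hr at 30C, 99% humidity; absorbance read at 600 nm.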
Large screens that a line does not name were inactive; ! = not confirmed by another sample. The call rests on the fitted dose curve; in most records, active means well fitted curve in the direction sought with a large enough effect; inconclusive means small, poorly fitted or top-dose-only effect, or another doubt; inactive means no such curve, though single readings can be large; an effect the other way counts as inactive or inconclusive.

O=C(Cc1ccc([N+](=O)[O-])cc1)c1ccc(O)cc1O	TDP-43 yeast inh 15.8µM
Cc1ccc(CC(=O)NCc2nc(-c3ccccc3)no2)cc1	TDP-43 yeast inh 12.6µM (no result: aSyn rescue)
O=C(/C(=N/O)c1ccccc1)c1ccccc1	TDP-43 yeast inh 22µM
O=C1C=C(c2cc(F)ccc2F)C[C@@H](c2ccc(Cl)cc2)C1	TDP-43 yeast inh 20µM
CCCCc1ccc(NC(=O)CC(C)C)cc1	TDP-43 yeast inh 11µM
COc1ccc(NC(=O)c2ccco2)cc1NC(=O)COc1cc(C)ccc1C(C)C	none (no result: aSyn rescue)
O=C(NC(=S)NCc1ccc2c(c1)OCO2)c1ccccc1	TDP-43 yeast inh 16µM, Abeta rescue inconclusive
Cc1ccccc1CCNC(=O)c1cc(C2CC2)nc2c1cnn2C(C)C	TDP-43 yeast inh 35µM
CC(OC(=O)c1ccccc1O)C(=O)Nc1ccc(Cl)cn1 (stereo not given)	none
COc1ccc(-c2nn(C)c3sc(C(=O)N4CCOCC4)cc23)cc1OC	none
Cc1c(CCCl)c(Cl)n2c(nc3ccccc32)c1C#N	TDP-43 yeast inh 7.1µM (no result: FUS yeast rescue)
CCn1c(=O)c2cc(C(=O)N(C)c3ccc(OC)cc3OC)sc2c2ccccc21	FUS yeast rescue 2µM
O=C(COC(=O)c1ccc2ncsc2c1)NCc1ccc(F)cc1	none
CCc1ccc2[nH]c(=O)c(CN(Cc3cccnc3)Cc3nnnn3Cc3ccccc3)cc2c1	none (no result: TDP-43 yeast inh, Abeta rescue, FUS yeast rescue)
COc1ccc(C(=O)c2ccc([N+](=O)[O-])cc2Cl)cc1	TDP-43 yeast inh 11.2µM
CN(Cc1nc(-c2ccc(Cl)cc2)no1)S(=O)(=O)c1ccccc1	TDP-43 yeast inh 35µM (no result: aSyn rescue)
O=C(NCCC1=CCCCC1)NC12CC3CC(CC(C3)C1)C2	TDP-43 yeast inh 16µM
CCCC(CC)Sc1nc2c([nH]1)c(=S)n(C)c(=O)n2C (stereo not given)	TDP-43 yeast inh 35µM (no result: FUS yeast rescue)
O=C(Cn1c(=O)n(-c2ccccc2)c(=O)c2sc3ccccc3c21)NC1CCCC1	none (no result: aSyn rescue)
CN(C)c1ccc(/C=C/c2ccnc3ccccc23)cc1Br	none (no result: TDP-43 yeast inh, Abeta rescue, FUS yeast rescue)
CCOC(=O)c1c(-c2ccccc2)csc1NC(=O)c1nc(S(=O)(=O)CC)ncc1Cl	TDP-43 yeast inh 4µM (no result: aSyn rescue)
COc1ccc(OC)c(NC(=O)c2nc(S(=O)(=O)Cc3ccc(F)cc3)ncc2Cl)c1	TDP-43 yeast inh 3.2µM (no result: aSyn rescue)
COc1ccccc1NC(=O)CSc1ncn(-c2ccccc2)n1	TDP-43 yeast inh 10µM (no result: FUS yeast rescue)
NC(Cc1ccc(Cl)cc1)c1csc(NC(=O)NCC2CCCCC2)n1 (stereo not given)	TDP-43 yeast inh inconclusive, FUS yeast rescue 25µM
COc1ccc(CC(=O)N2CCc3cc(OC)c(OC)cc3C2)cc1	none
Cc1ccc(-c2cn3c(n2)sc2cc(C(=O)NCc4cccs4)ccc23)cc1	none (no result: aSyn rescue)
O=C(CSCC(=O)N1CCCCC1)Nc1nc(-c2ccccc2)c(-c2ccccc2)s1	TDP-43 yeast inh inconclusive, FUS yeast rescue 17.8µM
COc1ccc(/C(N)=N/OC(=O)c2cccc([N+](=O)[O-])c2C)cc1	TDP-43 yeast inh 7.1µM
NC(Cc1ccc(Cl)cc1)c1csc(NC(=O)NCCc2ccccc2)n1 (stereo not given)	none
CC(=O)NC1=C(NC2CCS(=O)(=O)C2)C(=O)c2ccccc2C1=O (stereo not given)	TDP-43 yeast inh 25µM (no result: FUS yeast rescue)
CCN(C(=O)C(=O)c1c(C)[nH]c2ccccc12)c1ccccc1	none (no result: TDP-43 yeast inh, Abeta rescue, FUS yeast rescue)
CCSc1nnc(NC(=O)CCn2c(=O)oc3ccccc32)s1	none
O=S(=O)(Nc1ccc(C(O)(C(F)(F)F)C(F)(F)F)cc1)c1cccs1	none (no result: TDP-43 yeast inh, aSyn rescue, Abeta rescue)
O=C(OC1CCOC1=O)c1cc(-c2cccs2)nc2ccccc12 (stereo not given)	TDP-43 yeast inh 25µM
COCCCn1c(=O)c2sccc2n2c(CCCC(=O)NC3CCC(C)CC3)nnc12 (stereo not given)	none (no result: aSyn rescue)
COc1ccc(S(=O)(=O)NCc2cccn2Cc2cc(C)ccc2C)cc1OC	TDP-43 yeast inh 35.5µM (no result: aSyn rescue)
CC(=O)N1CCN(c2nc3c(C)ccc(Cl)c3s2)CC1	TDP-43 yeast inh inconclusive (no result: aSyn rescue)
CC1CCCC(NC(=O)COC(=O)c2ccc(N(C)C)cc2)C1C (stereo not given)	TDP-43 yeast inh 10µM (no result: aSyn rescue)
COc1ccc(OCC(=O)N2CCN(c3nnc(-c4ccc(C)cc4)c4ccccc34)CC2)cc1	TDP-43 yeast inh 22µM
Cc1ccc(C(C)C)c(OCC(=O)Nc2cccc(NC(=O)c3ccco3)c2)c1	TDP-43 yeast inh 20µM (no result: aSyn rescue)
CCN(CC)c1nc(N)c2c(N)nc3c(c2c1C#N)CC(c1ccccc1)O3 (stereo not given)	none
Cc1ccc(Cl)cc1C1=CC(=O)C[C@H](c2ccc(F)cc2)C1	TDP-43 yeast inh inconclusive
COc1ccc(N2CCN(S(=O)(=O)c3c(C)nc4scc(C)n4c3=O)CC2)cc1	TDP-43 yeast inh 14µM!
